Shown are actives, neighbours in structure and some others; about 6.8% of the full set was active somewhere.
Pf Dd2 inh = P. falciparum Dd2 growth inhibition; SYBR Green, 72 h; active compounds read low; activity change, % at 10 µM; 2.3% of 94,000 active; AID 1159554; in the data active = activity change below about -80%; inconclusive = no clear call, values can overlap the other calls
C diff HTS = inhibitors of Clostridium difficile growth. AID 1259249. Clostridium difficile clinical isolate growth, OD600, 24 h; active compounds read low. 0.25% of 86,000 active. growth activity, negative = inhibition, % at 16 µg/mL (by protocol);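 active = mean growth activity at or below -80% and every replicate also at or below -80%; inconclusive = mean at or below -80% but some replicate above -80%; inactive = mean growth activity above -80%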
T cruzi growth-1 = blocks T. cruzi growth in NIH3T3 culture; 5.9% of 77,000 active; T. cruzi beta-gal in NIH3T3, GalScreen luminescence, 90 h; inhibition, % at 8.34 µM;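 active = mean inhibition above about 93%, with at least 55% of replicates each passing it, limit read from the data, passing the limit was not always enough; inconclusive = only one of those two conditions holds; inactive = neither condition holds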
T cruzi growth-2 = inhibitors of T. cruzi proliferation; shares compounds with T cruzi growth-1; T. cruzi beta-gal in NIH3T3, GalScreen luminescence, 90 h; inhibition, % at 8.35 µM; 72% of 5,600 active;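 active = mean replicate inhibition above about 95% and at least 55% of replicates individually reaching it, limit read from the data; inconclusive = only one of the two criteria is met; inactive = neither criterion is met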
T cruzi growth-3 = inhibitors of T. cruzi proliferation | AID 651740 | 21% of 5,600 active | inhibition, % at 2.09 µM | shares compounds with T cruzi growth-1 | T. cruzi beta-gal in NIH3T3, GalScreen luminescence, 90 h;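 active = mean inhibition above about 95%, with at least 55% of replicates also reaching it, limit read from the data; inconclusive = meets just one of the two conditions; inactive = meets neither condition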
3T3 cytotox = NIH/3T3 (mouse) viability loss; 14% of 5,600 active; shares compounds with T cruzi growth-1; AID 651742; cytotoxicity (signal decrease), % at 8.35 µM; NIH/3T3 viability, CellTiter-Glo ATP luminescence, 90 h;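 active = mean signal decrease across replicates above about 35% based on untreated-well scatter, with enough replicates individually passing, limit read from the data; inconclusive = no rule stated though some were filed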
NIH3T3 tox 2 = kills mouse NIH/3T3 fibroblasts; shares compounds with T cruzi growth-1; NIH/3T3 viability, CellTiter-Glo ATP luminescence, 90 h; inhibition, % at 24.9 µM; 56% of 5,600 active;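 active = mean loss of cell viability signal at or above a set limit, and enough replicates individually reaching it; inconclusive = meets only the mean limit or only the replicate share; inactive = meets neither condition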
Large screens that a line does not name were inactive (follow-up assays come after a bar, where shown).

C[C@@H]1CCCCO[C@H](CN(C)Cc2ccc3c(c2)OCO3)[C@@H](C)CN([C@@H](C)CO)C(=O)c2cc(NS(=O)(=O)c3ccc(Cl)cc3)ccc2O1	T cruzi growth-1 inconclusive (no result: C diff HTS) | T cruzi growth-2 95 | T cruzi growth-3 108 | 3T3 cytotox inconclusive | NIH3T3 tox 2 103
C[C@@H]1CN([C@@H](C)CO)C(=O)Cc2cc(NC(=O)Nc3ccccc3)ccc2O[C@H]1CN(C)C(=O)Nc1cccc2ccccc12	none
COc1ccccc1C#Cc1ccc2c(c1)O[C@H](CN(C)Cc1ccncc1)[C@H](C)CN([C@@H](C)CO)S2(=O)=O	none
C[C@H]1CCCCO[C@H](CN(C)Cc2ccc3c(c2)OCO3)[C@@H](C)CN([C@@H](C)CO)C(=O)c2cc(NC(=O)CCCN(C)C)ccc2O1	none
C/C=C/c1ccc2c(c1)O[C@@H](CN(C)Cc1ccc(C(=O)O)cc1)[C@H](C)CN([C@@H](C)CO)S2(=O)=O	none (no result: T cruzi growth-1)
O=C(C[C@H]1C[C@@H]2c3cc(NC(=O)Nc4ccccc4F)ccc3O[C@@H]2[C@@H](CO)O1)NC1CCCC1	none (no result: C diff HTS)
O=C(C[C@H]1CC[C@@H](NS(=O)(=O)c2ccccc2)[C@@H](CO)O1)NCc1ccncn1	T cruzi growth-1 123.2 | T cruzi growth-2 101.4 | T cruzi growth-3 inactive | 3T3 cytotox inactive | NIH3T3 tox 2 inactive
O=C(CN1CCOCC1)N1CCCCN2[C@H](CO)[C@@H](c3ccc(-c4ccccc4)cc3)[C@H]2C1	none
COc1ccc(S(=O)(=O)N2CC[C@H]3[C@@H](CO)N(C)c4ccc(-c5ccccc5F)cc4[C@H]32)cc1	T cruzi growth-1 114 | T cruzi growth-2 112 | T cruzi growth-3 inactive | 3T3 cytotox inactive | NIH3T3 tox 2 inactive
COc1ccc(S(=O)(=O)Nc2ccc3c(c2)C(=O)N([C@H](C)CO)C[C@@H](C)[C@H](CN(C)S(=O)(=O)c2c(C)noc2C)OCCCC[C@H](C)O3)cc1	none
COc1ccc(CNC(=O)C[C@H]2C[C@H]3c4cc(NC(=O)C5CCC5)ccc4O[C@H]3[C@H](CO)O2)cc1	none
Cc1cccc(-c2ccc(C3[C@@H]4CN(Cc5cccnc5)C[C@H]3N4)cc2)c1 (stereo partly drawn)	none (no result: T cruzi growth-1)
O=C(Nc1cccc(F)c1)N[C@H]1CC[C@H](CCNS(=O)(=O)c2cccc(Cl)c2)O[C@H]1CO	T cruzi growth-1 163 (no result: C diff HTS) | T cruzi growth-2 103 | T cruzi growth-3 inactive | 3T3 cytotox inactive | NIH3T3 tox 2 inactive
O=C(C[C@@H]1CC[C@H]2[C@@H](COC[C@H](O)CN2C(=O)Nc2ccc(F)cc2)O1)NCC1CC1	none (no result: T cruzi growth-1)
C[C@H](CO)N1C[C@H](C)[C@@H](CN(C)Cc2ccc(Cl)c(Cl)c2)Oc2ccc(NC(=O)c3ccncc3)cc2CC1=O	none
O=C(C1CCCCC1)N1C[C@H]2[C@@H](c3ccccc31)[C@H](CO)N2Cc1ccccc1Cl	none
O=C(C1CCCC1)N1CCCCN2[C@H](C1)[C@@H](c1ccc(C#CC3CC3)cc1)[C@@H]2CO	none
OC[C@@H]1[C@H](c2ccc(C#Cc3ccccc3F)cc2)[C@H]2CN(CC3CCOCC3)CCCCN12	T cruzi growth-1 106 | T cruzi growth-2 101 | T cruzi growth-3 110 | 3T3 cytotox 40 | NIH3T3 tox 2 104
COc1cccc(S(=O)(=O)Nc2ccc3c(c2)[C@H]2C[C@H](CC(=O)NCc4ccccc4F)O[C@H](CO)[C@H]2O3)c1	T cruzi growth-1 143 | T cruzi growth-2 98 | T cruzi growth-3 inactive | 3T3 cytotox inactive | NIH3T3 tox 2 inactive
Cc1ccc(S(=O)(=O)Nc2ccc3c(c2)C(=O)N([C@@H](C)CO)C[C@H](C)[C@H](CN(C)Cc2ccc4c(c2)OCO4)OCCCC[C@H](C)O3)cc1	none
C[C@@H]1CN([C@@H](C)CO)C(=O)c2cccc(NC(=O)Nc3ccc(C(F)(F)F)cc3)c2O[C@@H]1CN(C)Cc1ccc2c(c1)OCO2	T cruzi growth-1 inconclusive (no result: C diff HTS) | T cruzi growth-2 105 | T cruzi growth-3 inactive | 3T3 cytotox inactive | NIH3T3 tox 2 104
C[C@H]1CCCCO[C@H](CN(C)C(=O)Nc2ccc3c(c2)OCO3)[C@@H](C)CN([C@@H](C)CO)C(=O)c2cc(NS(=O)(=O)c3ccc(Cl)cc3)ccc2O1	none
C[C@H]1CN([C@@H](C)CO)S(=O)(=O)c2ccc(-c3ccccc3F)cc2O[C@@H]1CN(C)Cc1cccnc1	T cruzi growth-1 105 | T cruzi growth-2 107 | T cruzi growth-3 104 | 3T3 cytotox 36 | NIH3T3 tox 2 100
C[C@@H]1CN([C@@H](C)CO)C(=O)Cc2cc(NS(C)(=O)=O)ccc2O[C@@H]1CN(C)Cc1ccc(C(=O)Nc2ccccc2N)cc1	none (no result: T cruzi growth-1)
COc1ccccc1S(=O)(=O)N[C@H]1CC[C@@H](CC(=O)N2CCCCC2)O[C@H]1CO	none
CCc1cnc(N2[C@H](C#N)[C@H](c3ccc(C#CCC4CCCC4)cc3)[C@@H]2CO)s1	T cruzi growth-1 98 | T cruzi growth-2 inactive | T cruzi growth-3 114 | 3T3 cytotox inactive | NIH3T3 tox 2 inconclusive
Cn1cnc(S(=O)(=O)N2CCCCN3[C@H](CO)[C@@H](c4ccc(-c5ccccc5F)cc4)[C@@H]3C2)c1	none
O=C(Nc1ccc(F)cc1)N1CCCCN2[C@H](CO)[C@@H](c3ccc(C#CC4CC4)cc3)[C@H]2C1	T cruzi growth-1 112.9 | T cruzi growth-2 111.4 | T cruzi growth-3 inactive | 3T3 cytotox inactive | NIH3T3 tox 2 104.6
C[C@H](CO)N1C[C@H](C)[C@H](CN(C)C(=O)Nc2ccc(F)cc2)Oc2ccc(NS(C)(=O)=O)cc2CC1=O	none
CC(=O)N(C)C[C@@H]1Oc2ncc(C#Cc3cccc(F)c3)cc2C(=O)N([C@@H](C)CO)C[C@@H]1C	none
C[C@@H]1CCCCO[C@@H](CN(C)C(=O)c2ccccc2)[C@@H](C)CN([C@@H](C)CO)C(=O)c2cc(NC(=O)Nc3ccc(C(F)(F)F)cc3)ccc2O1	none
C[C@H]1CN([C@@H](C)CO)C(=O)c2cc(NS(=O)(=O)c3ccc(Cl)cc3)ccc2O[C@H]1CN(C)Cc1ccc(C(F)(F)F)cc1	T cruzi growth-1 129.4 | T cruzi growth-2 109.3 | T cruzi growth-3 inactive | 3T3 cytotox inactive | NIH3T3 tox 2 103.2
C[C@@H]1CN([C@@H](C)CO)C(=O)Cc2cc(NS(C)(=O)=O)ccc2O[C@@H]1CN(C)C	none
CCC(=O)N(C)C[C@@H]1Oc2cc(C#Cc3ccncc3)ccc2S(=O)(=O)N([C@@H](C)CO)C[C@@H]1C	none
COCC(=O)NC[C@H]1[C@H](c2ccc(C3=CCCC3)cc2)[C@H](CO)N1C(C)=O	T cruzi growth-1 inconclusive | T cruzi growth-2 inactive | T cruzi growth-3 inactive | 3T3 cytotox inactive | NIH3T3 tox 2 inactive
CN1c2ccc(-c3ccc(C#N)cc3)cc2[C@@H]2[C@@H](CCN2C(=O)Nc2ccccc2F)[C@@H]1CO	none
Cc1noc(C)c1NC(=O)Nc1ccc2c(c1)C(=O)N([C@H](C)CO)C[C@H](C)[C@@H](CN(C)S(=O)(=O)c1ccc(F)cc1)OCCCC[C@@H](C)O2	none

Source: PubChem
